Measurements from the supplement of paper PMC6992640.
± gives the standard deviation of the averaged measurements.

What was measured:
Test in all cases: cell viability (% of vehicle); higher = less cytotoxic
Settings in all cases: 10 µM; 72 h
HCI01 = tested on: HCI01 (cells of a triple-negative basal-like breast cancer xenograft)
HCI03 = tested on: HCI03 (cells of an ER-positive luminal breast cancer xenograft)
HCI09 = tested on: HCI09 (cells of a triple-negative luminal androgen receptor type breast cancer xenograft)
HCI11 = tested on: HCI11 (cells of an ER-positive luminal breast cancer xenograft)
HCI13 = tested on: HCI13 (cells of an ER-positive luminal breast cancer xenograft)
HCI16 = tested on: HCI16 (cells of a triple-negative basal-like breast cancer xenograft)
UCD52 = tested on: UCD52 (cells of a triple-negative basal-like breast cancer xenograft)
WHIM2 = tested on: WHIM2 (cells of a triple-negative basal-like breast cancer xenograft)
WHIM30 = tested on: WHIM30 (cells of a triple-negative basal-like breast cancer xenograft)
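Further: PDX cells carrying CMV promoter-driven luciferase, viability read as total photon flux per second by IVIS imaging following D-luciferin, vehicle control 0.1% DMSO.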

| Compound | cell viability (HCI01) | cell viability (HCI03) | cell viability (HCI09) | cell viability (HCI11) | cell viability (HCI13) | cell viability (HCI16) | cell viability (UCD52) | cell viability (WHIM2) | cell viability (WHIM30) |
| --- | --- | --- | --- | --- | --- | --- | --- | --- | --- |
| CN(Cc1cnc2nc(N)nc(N)c2n1)c1ccc(C(=O)NC(CCC(=O)O)C(=O)O)cc1 (stereo not given) [Methotrexate] | 101 ± 8.6 | 115 | 91.1 ± 13 | 113 | 104 ± 7.5 | 93.4 | 89.1 ± 8.7 | 101 ± 2.1 | 94.9 ± 13 |
| CC#CCn1c(N2CCCC(N)C2)nc2c1c(=O)n(Cc1nc(C)c3ccccc3n1)c(=O)n2C (stereo not given) [Linagliptin (BI-1356)] | 160 ± 22 | 108 | 95.4 ± 7.2 | 142 | 105 ± 6.1 | 179 | 136 ± 2.3 | 111 ± 1.3 | 167 ± 7.3 |
| O=C([O-])CCCc1ccccc1.[Na+] [Sodium Phenylbutyrate] | 122 ± 6.5 | 135 | 101 ± 19 | 117 | 124 ± 8.9 | 127 | 103 ± 16 | 103.7 ± 0.73 | 162 ± 27 |
| Cc1nc2c([nH]1)CCN(C(=O)c1ccc(NC(=O)c3ccccc3-c3ccccc3)cc1)c1ccccc1-2.Cl [Conivaptan HCl] | 111 ± 18 | 83.3 | 60.4 ± 7.1 | 85.3 | 99.5 ± 17 | 106 | 71.7 ± 2.5 | 104 ± 22 | 141 ± 2 |
| CC(C)(Oc1ccc(Cl)cc1)C(=O)O [Clofibric Acid] | 109 ± 22 | 119 | 79.6 ± 22 | 99.3 | 94.8 ± 9.6 | 97.8 | 81.1 ± 14 | 93.3 ± 20 | 109.5 ± 0.67 |
| CS(=O)(=O)O.CS(=O)(=O)O.N=C(N)c1ccc2cc(OC(=O)c3ccc(N=C(N)N)cc3)ccc2c1 [Nafamostat Mesylate(FUT-175)] | 110 ± 13 | 82 | 43.9 ± 4.1 | 82.1 | 95.5 ± 20 | 98.4 | 106 ± 13 | 100 ± 34 | 105 ± 13 |
| CC(C)n1c(C=CC(O)CC(O)CC(=O)O)c(-c2ccc(F)cc2)c2ccccc21 (stereo not given) [Fluvastatin] | 91.2 ± 13 | 130 | 65.7 ± 18 | 162 | 192 ± 10 | 109 | 59.3 ± 12 | 48.9 ± 2.5 | 139 ± 14 |
| COC(=O)C1=C(C)NC(C)=C(C(=O)OC)C1c1ccccc1[N+](=O)[O-] [Nifedipine] | 82.2 ± 18 | 130 | 66.9 ± 6.3 | 71.2 | 93.3 ± 14 | 111 | 92.25 ± 0.35 | 92.3 ± 17 | 110.7 ± 0.67 |
| CCCC(=O)Nc1ccc(OCC(O)CNC(C)C)c(C(C)=O)c1.Cl (stereo not given) [Acebutolol HCl] | 125 ± 5.8 | 123 | 102 ± 22 | 106 | 76.3 ± 3.2 | 156 | 97.1 ± 7 | 98.7 ± 8.9 | 131.6 ± 0.063 |
| CCCC1CC(C(=O)NC(C(C)Cl)C2OC(SC)C(O)C(O)C2O)N(C)C1 (stereo not given) [Clindamycin] | 142 ± 42 | 124 | 83 ± 23 | 106 | 76.4 ± 12 | 122 | 96.8 ± 12 | 117 ± 13 | 116 ± 7.1 |
| CCCCNC(=O)NS(=O)(=O)c1ccc(C)cc1 [Tolbutamide] | 80.9 ± 42 | 118 | 91.4 ± 5.3 | 83.6 | 88.9 ± 3.6 | 101 | 96.6 ± 5.1 | 105 ± 25 | 101 ± 8.5 |
| COc1ccc(C=Cc2cc(OC)c(OC)c(OC)c2)cc1OP(=O)([O-])[O-].[Na+].[Na+] [Fosbretabulin (Combretastatin A4 Phosphate (CA4P)) Disodium] | 185 ± 47 | 115 | 110 ± 35 | 115 | 41.7 ± 5.6 | 132 | 86 ± 16 | 111 ± 12 | 104 ± 5.7 |
| O=C(O)Cc1ccccc1Nc1c(Cl)cccc1Cl [Diclofenac] | 92.9 ± 26 | 123 | 84.8 ± 15 | 96.8 | 114 ± 31 | 127 | 90.6 ± 16 | 87.4 ± 0.94 | 92.1 ± 4.7 |
| O=C(CCc1ccc(O)cc1)c1c(O)cc(O)cc1OC1OC(CO)C(O)C(O)C1O (stereo not given) [Phloridzin] | 104 ± 31 | 123 | 98.1 ± 10 | 97.7 | 106 ± 6.1 | 115 | 105 ± 4.7 | 96.2 ± 9.1 | 97.2 ± 7.4 |
| O=c1oc2c(O)c(O)cc3c(=O)oc4c(O)c(O)cc1c4c23 [Ellagic acid] | 102 ± 15 | 144 | 100 ± 3 | 105 | 177 ± 43 | 125 | 103.5 ± 0.7 | 118 ± 11 | 115 ± 11 |
| CS(=O)(=O)O.Cc1ccc(N(CC2=NCCN2)c2cccc(O)c2)cc1 [Phentolamine Mesylate] | 112 ± 14 | 116 | 118 ± 7.2 | 112 | 124 ± 11 | 101 | 99.5 ± 6.4 | 93.5 ± 12 | 137 ± 12 |
| CS(=O)(=O)c1ccc(C2=C(c3ccccc3)C(=O)OC2)cc1 [Rofecoxib] | 127 ± 8.3 | 119 | 84.3 ± 18 | 99.7 | 141 ± 20 | 96.7 | 78.7 ± 10 | 99 ± 6.9 | 84.6 ± 5.8 |
| CC(=O)N(c1onc(C)c1C)S(=O)(=O)c1ccc(N)cc1 [Sulfisoxazole Acetyl] | 90.9 ± 1.4 | 116 | 90.9 ± 11 | 95.7 | 95.2 ± 3.5 | 104 | 92.77 ± 0.54 | 106 ± 3.9 | 103 ± 1.9 |
| CCCC1CC(C(=O)NC(C(C)Cl)C2OC(SC)C(OP(=O)(O)O)C(O)C2O)N(C)C1 (stereo not given) [Clindamycin Phosphate] | 140 ± 73 | 112 | 75.6 ± 25 | 96.6 | 86.2 ± 30 | 89.1 | 73.2 ± 16 | 92.7 ± 20 | 83.5 ± 1.4 |
| C[N+](C)(C)CC(O)CC(=O)O.[Cl-] (racemic) [DL-Carnitine HCl] | 111 ± 35 | 112 | 120 ± 37 | 101 | 113 ± 5.4 | 147 | 102 ± 13 | 114 ± 25 | 132 ± 11 |

| Compound | cell viability (HCI01) | cell viability (HCI03) | cell viability (HCI09) | cell viability (HCI11) | cell viability (HCI13) | cell viability (HCI16) | cell viability (UCD52) | cell viability (WHIM2) | cell viability (WHIM30) |
| --- | --- | --- | --- | --- | --- | --- | --- | --- | --- |
| CCOC(=O)c1ccc(C#Cc2ccc3c(c2)C(C)(C)CCS3)nc1 [Tazarotene] | 141 ± 48 | 108 | 127 ± 22 | 113 | 184 ± 8.9 | 97.9 | 104 ± 16 | 123 ± 1.6 | 188 ± 10 |
| COc1ccc(-c2nc3ccc(C4=NNC(=O)CC4C)cc3[nH]2)cc1 (stereo not given) [Pimobendan] | 134 ± 7.2 | 132 | 129 ± 48 | 132 | 146 ± 11 | 121 | 119 ± 5.9 | 168.4 ± 1.3 | 119 ± 7 |
| CC(C)OC(=O)C(C)NP(=O)(OCC1OC(n2ccc(=O)[nH]c2=O)C(C)(F)C1O)Oc1ccccc1 (stereo not given) | 85.3 ± 7.8 | 103 | 79.3 ± 11 | 79.5 | 82.5 ± 5.5 | 141 | 84.26 ± 0.3 | 104 ± 7 | 120 ± 5 |
| CCOC(=O)c1ccc(N)cc1 [Benzocaine] | 144 ± 13 | 87.2 | 115 ± 14 | 117 | 79.8 ± 1.6 | 134 | 117 ± 8.3 | 142 ± 12 | 140 ± 10 |
| COc1cc(C2c3cc4c(cc3C(OC3OC5COC(c6cccs6)OC5C(O)C3O)C3COC(=O)C23)OCO4)cc(OC)c1O (stereo not given) [Teniposide] | 104 ± 2.6 | 112 | 105 ± 36 | 111 | 134 ± 40 | 118 | 111 ± 1.8 | 87.3 ± 23 | 96.6 ± 4.3 |
| Cc1noc(NS(=O)(=O)c2ccc(N)cc2)c1C [Sulfisoxazole] | 89.3 ± 28 | 121 | 94.4 ± 8.1 | 86.9 | 107 ± 2.8 | 112 | 99.8 ± 3.5 | 84.1 ± 8.8 | 117 ± 1.3 |
| CCN(CC)CC#CCOC(=O)C(O)(c1ccccc1)C1CCCCC1 (stereo not given) [Oxybutynin] | 141 ± 10 | 130 | 132 ± 73 | 118 | 117 ± 17 | 134 | 82.9 ± 5.8 | 97.1 ± 30 | 148 ± 6.4 |
| Nc1ccc(S(=O)(=O)Nc2ncccn2)cc1 [Sulfadiazine] | 131 ± 9.1 | 126 | 158 ± 83 | 103 | 153 ± 29 | 101 | 95.5 ± 16 | 101 ± 21 | 118 ± 18 |
| CCOc1ccc2ccccc2c1C(=O)NC1C(=O)N2C1SC(C)(C)C2C(=O)[O-].O.[Na+] (stereo not given) [Nafcillin Sodium] | 107 ± 8.4 | 139 | 109 ± 6 | 110 | 117 ± 9.9 | 105 | 96.1 ± 8.5 | 101 ± 3.8 | 140 ± 11 |
| NC1CCCCC1N.O=C([O-])C(=O)[O-].[Pt+2] (stereo not given) [Oxaliplatin] | 97.5 ± 3.3 | 108 | 75.7 ± 30 | 114 | 89 ± 12 | 118 | 137 ± 9.3 | 108 ± 14 | 154 ± 2 |
| CCOC(=O)C(CCc1ccccc1)NC1CSC(c2cccs2)CN(CC(=O)O)C1=O.Cl (stereo not given) [Temocapril HCl] | 80.7 ± 40 | 103 | 106 ± 31 | 82.3 | 116 ± 9.8 | 101 | 88.7 ± 3.7 | 99 ± 12 | 114 ± 13 |
| CN(Cc1ccc(C(C)(C)C)cc1)Cc1cccc2ccccc12.Cl [Butenafine HCl] | 104 ± 1.5 | 99.2 | 117 ± 19 | 104 | 72.7 ± 4.7 | 151 | 81.4 ± 2.7 | 56.2 ± 12 | 142 ± 3.3 |
| CN(C)C(CCOc1cccc2ccccc12)c1ccccc1.Cl (stereo not given) [Dapoxetine HCl] | 87.4 ± 15 | 79.4 | 96.9 ± 11 | 74.2 | 95.1 ± 13 | 70 | 47.9 ± 5.3 | 65.2 ± 12 | 98.4 ± 1.4 |
| CN1CCC(OC(c2ccccc2)c2ccccc2)CC1.Cl [Diphenylpyraline HCl] | 86 ± 3.4 | 99.9 | 97.7 ± 17 | 106 | 97.2 ± 13 | 91.7 | 75.5 ± 12 | 84.7 ± 21 | 107 ± 14 |
| NS(=O)(=O)NCC/N=C1\NON\C1=C(\N=O)Nc1ccc(F)c(Br)c1 | 105 ± 6.8 | 99 | 35 ± 8.5 | 96.4 | 66.5 ± 1.4 | 112 | 57.5 ± 3.6 | 88.9 ± 9.7 | 96.2 ± 6 |
| CCCc1nn(C)c2c(=O)nc(-c3cc(S(=O)(=O)N4CCN(C)CC4)ccc3OCC)[nH]c12 [Sildenafil] | 83.6 ± 6.4 | 101 | 82.8 ± 18 | 73.3 | 73.7 ± 3.3 | 103 | 82.8 ± 2.1 | 92.4 ± 1 | 105.82 ± 0.018 |
| CC(C(=O)O)c1ccc(C(=O)c2cccs2)cc1 (stereo not given) [Suprofen] | 116 ± 29 | 133 | 97.9 ± 4 | 69.5 | 114 ± 7.9 | 125 | 102.3 ± 0.22 | 107 ± 3.9 | 100 ± 15 |
| Cl.c1ccc2c(c1)CCCC2C1=NCCN1 (stereo not given) [Tetrahydrozoline HCl] | 114 ± 3.1 | 116 | 97.1 ± 17 | 106 | 86.8 ± 1.9 | 108 | 89.5 ± 2 | 101 ± 21 | 115 ± 2.9 |
| Clc1ccccc1C(c1ccccc1)(c1ccccc1)n1ccnc1 [Clotrimazole] | 82.5 ± 21 | 70.8 | 55.1 ± 39 | 95.1 | 85.5 ± 21 | 79.8 | 79.6 ± 8.2 | 73.7 ± 16 | 125 ± 1 |
| Cc1nccn1CC1CCc2c(c3ccccc3n2C)C1=O.Cl.O.O (stereo not given) [Ondansetron hydrochloride dihydrate] | 101 ± 12 | 82.1 | 117 ± 49 | 107 | 143 ± 6 | 106 | 83.84 ± 0.49 | 88.3 ± 12 | 68.2 ± 14 |
